“And” between values parts separate entries of the source, which are not always exact repeats. Equal entries are not always repeated. The panel holds about 83,000 compounds, 20% with a hit somewhere; the sample as a whole holds those more often.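 For each line, cells grew in 96-well plates with the test compound present at a single concentration for 48 hours.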 The source made the active and inactive calls. The calls were made as follows: active = growth percent below 10; inactive = the rest.
Tested on: MDA-MB-468 breast
Assay: NCI-60 one-dose screen, 48 h (100 = growth as untreated, 0 = no growth, -100 = all killed)
Details: 10 µM unless noted

Row | Structure (SMILES) | growth
1 | CCOC(=O)c1c(C)nc2c(c1N)/C(=C/c1cc(OC)c(OC)c(OC)c1)C(=O)N2c1ccc(OC)cc1 | 56% (inactive)
2 | O=C(Cc1ccccc1)Nc1cccc(N=Cc2ccccc2O)c1 | 104% (inactive)
3 | COc1ccc2c(c1)CC/C(=C\c1cncc(Br)c1)C2=O | 99.4% (inactive)
4 | COc1ccc(C2=NN(C(C)=O)C(c3ccc(Oc4ccnc5cc(Cl)ccc45)c(OC)c3)C2)cc1 (centres undefined) | 54% (inactive)
5 | CN(C)c1ccc(C2(Cl)c3ccccc3N(C)c3ccccc32)cc1 | 50.8% (inactive)
6 | COc1cc(C(=O)c2c(N)ncn2-c2ccccc2)cc(OC)c1OC | 76% (inactive)
7 | COc1ccc2c(c1)OC13Oc4cc(OC)ccc4C=C1CCCC3=C2 | 56.3% (inactive)
8 | CCN(CC)CCOc1ccc2c(c1)C(=O)c1cc(OCCN(CC)CC)ccc1-2 | 14.9% (inactive) and -13.8% (active)
9 | CCc1ccc(Oc2cn[nH]c2-c2ccc(OCCc3ccc(F)cc3)cc2O)cc1 | 105% (inactive)
10 | C=CC(=O)OC1CCC(C(C)(C)CC)CC1 (centres undefined) | 108% (inactive)
11 | CCN1C(=O)N(CC)C2SC(N/N=C/c3ccc(OC)cc3)=NC21 (centres undefined) | 32.2% (inactive)
12 | Cc1[nH]c(C(=O)Nc2ccccc2OC2CCNC2)c(Cl)c1Cl (centres undefined) | 53.8% (inactive)
13 | COc1ccc2c(c1)c(-c1nc(-c3c[nH]c4ncccc34)cs1)cn2CCNC(=O)OC(C)(C)C | 20% (inactive)
14 | CC(=O)Nc1ccc2c(c1)/C(=C\C=C/c1ccc([N+](C)(C)C)cc1)c1ccccc1-2 | 21.5% (inactive)
15 | CCNC(=O)N1CCc2cc(OC)c(OCCc3ccc(OC)cc3)cc2C1c1ccc(Cl)cc1C (centres undefined) | -1.44% (active)
16 | COC(=O)CNC(=O)c1cccc(-c2cc(=O)c3c(OC)c(OC)c(OC)cc3o2)c1 | 89.8% (inactive)
17 | CNC(=S)NNC(=O)C1CC1 | 108% (inactive)
18 | C1CCC(N2CN3c4nonc4N4CN(C5CCCCC5)CN5c6nonc6N(C2)C3C45)CC1 (centres undefined) | 99.5% (inactive)
19 | CN(Cc1cc(Br)cc(Br)c1O)Cc1cc(Br)cc(Br)c1O | -1.21% (active)
20 | CC(=O)N1N=C(c2ccc(-n3ccc(C(F)(F)F)n3)c(F)c2)CC1c1ccc[nH]1 (centres undefined) | 117% (inactive)

Row | Structure (SMILES) | growth
21 | O=C(Nc1ccc(-n2cc(-c3ccncc3)c(-c3ccc(Cl)c(O)c3)n2)cc1)Nc1cc(C(F)(F)F)cc(C(F)(F)F)c1 | 13.9% (inactive)
22 | CCCCCCn1c(-c2ccc(C(=O)O/N=C(\N)c3ccc4c(c3)OCO4)cc2)nc(-c2ccccc2)c1-c1ccccc1 | 43.4% (inactive)
23 | COC1(OC)C2(Cl)C(Cl)=C(Cl)C1(Cl)C1COCC12 (centres undefined) | 87% (inactive)
24 | O=C1c2ccccc2C(=O)c2c1ccc(C(Br)Br)c2Cl | -12.6% (active)
25 | O=c1c2cccc(Cl)c2sc2c(NCCCNCCO)nc3ccccc3c12 | -19.5% (active)
26 | CC(C)c1nc2ccccc2n1CC(=O)N/N=C/c1cccc(O)c1 | 98.4% (inactive)
27 | C=CCCCCOc1cccc(/C=C2\N=C3SCCCN3C2=O)c1 | 89% (inactive)
28 | C/C(=N/N=C(N)N)c1ccc(Cl)cc1 | 95.7% (inactive)
29 | Cc1cccc(NC(c2cc3cccc4ccc5cccc2c5c43)c2nnnn2C(C)(C)C)c1C (centres undefined) | -10.3% (active)
30 | Cc1cc2c(c(C)n1)CN(C(=O)Nc1nc(-c3cncs3)ccc1N)C2 | 110% (inactive)
31 | COc1ccc(C/C(C)=C(\c2ccc(Cl)cc2)c2ccc(OCCN3CCCCCC3)cc2)cc1 | 70.9% (inactive)
32 | N=C1C=C(N)C(=O)c2ccccc21 | -85.6% (active)
33 | CC(NNC(C)c1ccccc1)c1ccccc1 (centres undefined) | 104% (inactive)
34 | O=S(=O)(O)c1cc(O)c2c(N=Nc3ccc(Nc4ccccc4)c4c(S(=O)(=O)O)cccc34)cc(S(=O)(=O)O)cc2c1 | 103% (inactive)
35 | CCOC(=O)c1cnn(-c2ccc(S(N)(=O)=O)cc2)c1N | 94.7% (inactive)
36 | Cn1cc(-c2cc3c(Nc4ccc(CC(=O)Nc5cc(C(C)(C)C)on5)cc4)ncnc3[nH]2)cn1 | -74.3% (active) and -62.1% (active)
37 | CCCCCCCCCCCCC1CCC(=O)O1 (centres undefined) | 105% (inactive)
38 | C=CCSc1ccc2c(c1)C(N1CCNCC1)=Nc1ccccc1O2 | 27.8% [8.25 µM] (inactive)
39 | O=C(Cn1c[n+](CC(=O)c2ccc(-c3ccccc3)cc2)c2ccccc21)Nc1cccc2cccnc12 | -6.11% (active)
